hgDAF-12 ag: hgDAF-12 agonism, primary luciferase screen; AID 687014; activation, % at 6.8 µM; 370,000 compounds, 1.8% hits; HEK293 GAL4-hgDAF12 UAS-luciferase reporter, agonist luminescence; normalized to butyrate control;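 active = activation above a cutoff set at the mean of all screened compounds plus 3 SD, cut at about 10% in these data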
DAX1 inh-1: NR0B1 (DAX1) inhibition | 340,000 compounds, 0.99% hits | HEK293 Gal4-DAX1 luciferase reporter, luminescence | inhibition, % at 6.75 µM;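 active = inhibition above the mean over all tested compounds plus 3 SD, cut at about 4.2% in these data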;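 note: inhibition shows as a rise in luminescence from relieved DAX1 repression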
Target sequence (P51843 207-470 limits assumed): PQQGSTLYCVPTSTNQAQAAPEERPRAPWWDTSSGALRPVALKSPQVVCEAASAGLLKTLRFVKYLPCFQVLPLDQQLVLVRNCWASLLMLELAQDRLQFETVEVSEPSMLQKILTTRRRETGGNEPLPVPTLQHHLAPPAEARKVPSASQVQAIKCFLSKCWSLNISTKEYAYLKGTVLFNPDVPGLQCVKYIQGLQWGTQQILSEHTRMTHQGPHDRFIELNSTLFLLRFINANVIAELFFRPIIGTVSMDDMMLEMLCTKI
ssDAF-12 act: S. stercoralis DAF-12 activation, primary screen. activation, % at 6.8 µM. 370,000 compounds, 1% hits. AID 652126. HEK293 ssDAF-12/GRIP1 lit1-tk-luc reporter, luminescence; % of 3 µM dafachronic acid response;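 active = activation above the mean over all tested compounds plus 3 SD, cut at about 0.9% in these data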
DAX1 inh-2: DAX1 (NR0B1) inhibition, primary screen; HEK293T StAR-luciferase reporter, SF-1/DAX-1 repression relief; inhibition, % at 6.8 µM; 370,000 compounds, 1.1% hits; AID 652010;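 active = inhibition above the mean over all tested compounds plus 3 SD, cut at about 3.6% in these data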;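 note: higher inhibition means more luminescence from relief of DAX-1 repression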
hcDAF12 agonist: H. contortus DAF-12 activation, primary screen. activation, % at 6.8 µM. HEK293 hcDAF-12 lit1-tk-luc reporter, luminescence; 0% DMSO, 100% Δ7-dafachronic acid. 370,000 compounds, 1.4% hits;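 active = activation above the mean of all tested compounds plus 3 SD, cut at about 5.5% in these data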
Large screens that a line does not name were inactive. Shown are actives, neighbours in structure and some others; about 4.1% of the full set was active somewhere.

O=C(NCCN1CCC(Cc2ccccc2)CC1)C1CCCN(S(=O)(=O)c2cccs2)C1 (centres undefined)	none (no result: DAX1 inh-1)
COc1cc(NC(=O)C2CCCN(S(=O)(=O)c3ccc(Br)s3)C2)cc(OC)c1 (centres undefined)	none (no result: DAX1 inh-1)
COc1ccc(CNS(=O)(=O)/C=C/c2cc(C)ccc2CNC(=O)OC(C)(C)C)cc1	none (no result: DAX1 inh-1)
COc1ccc(-c2cc(C(=O)Nc3ccc(NC(C)=O)cc3)[nH]n2)c(C)c1	none (no result: DAX1 inh-1)
Cc1ccc(-n2nc(CC#N)c(C#N)c2N)cc1Cl	ssDAF-12 act 1.3
Cc1nn(Cc2c(F)c(F)c(F)c(F)c2F)c(C)c1NC(=O)c1ccc(COc2ccccc2Cl)cc1	none
COc1ccc(S(=O)(=O)NC(C)C(=O)NCc2cccnc2)cc1OC (centres undefined)	DAX1 inh-1 4.5
Cc1ccc2nc(SCC(=O)c3ccc(O)cc3O)[nH]c2c1	hgDAF-12 ag 11.4
Oc1ccc(-c2csc(Nc3ccccn3)n2)cc1	hgDAF-12 ag 11, DAX1 inh-1 4.7
CN(Cc1c(F)cccc1Cl)C(=O)CCc1c[nH]c2ccccc12	DAX1 inh-1 6.2
Oc1ccc(-c2csc(Nc3ncccn3)n2)c(O)c1	hgDAF-12 ag 25
O=C1C(NC(=O)C(F)(F)Br)CCCCN1Cc1cccc(C(F)(F)F)c1 (centres undefined)	none (no result: DAX1 inh-1)
O=C(Nc1ccc(F)cc1)OCc1cn(Cc2cccc(F)c2)nn1	none (no result: DAX1 inh-1)
CCOC(=O)[C@]12CCCC=C1N(CCCOC)C(=O)[C@@H]2CC(=O)NCc1ccc(OC)c(OC)c1	none (no result: DAX1 inh-1)
CN(C)c1ccc(N/C=C/C(=O)c2ccco2)cc1	DAX1 inh-1 4.3
CCOC(=O)N1CCN(C(=O)C[C@H]2C[C@@]3(C(=O)OC)C(=C[C@H](COCc4ccccc4)O[C@@H]3C)N(Cc3cccc4ccccc34)C2=O)CC1	none (no result: DAX1 inh-1)
O=C(NCC1CCN(C(=O)C(=O)c2cccs2)CC1)c1ccc2c(c1)OCO2	none (no result: DAX1 inh-1)
Cc1nc2cc(NC(=O)Nc3cccc([N+](=O)[O-])c3)ccc2n1C	hgDAF-12 ag 11.2
COc1cc(/C=N/OCC(=O)NC2CCCCC2C)ccc1OCc1ccc(Cl)cc1 (centres undefined)	hgDAF-12 ag 11, DAX1 inh-2 4.2
COc1cc([N+](=O)[O-])cc(/C=N/NC(=O)Cn2nc(C)cc2C)c1O	none
COc1ccc(CNC(=O)Cn2cc3c(n2)CCCCC3)cc1	DAX1 inh-1 5.7
COC(=O)[C@]12C[C@H](CC(=O)N3CCCC3)C(=O)N(Cc3cccc4ccccc34)C1=C[C@H](C(C)C)O[C@@H]2C1CC1	none (no result: DAX1 inh-1)
O=C(CN1CCN(Cc2ccc3c(c2)OCO3)CC1)Nc1ccc(F)cc1	DAX1 inh-1 4.8
COc1cc2c(cc1NC(=O)C(C)N1CCN(S(=O)(=O)c3ccccc3[N+](=O)[O-])CC1)oc1ccccc12 (centres undefined)	hcDAF12 agonist 6.0
Nc1ccc2c(c1)C(=O)c1ccccc1-2	DAX1 inh-1 6.1
Cc1ccc2c(c1)CCCN2C(=O)Nc1ccc2c(c1)OCO2	hgDAF-12 ag 11.6, ssDAF-12 act 1.6
CCOC(=O)CC[C@@]1(C(=O)OCC)C[C@@H](CC(=O)NCCCOC)C(=O)N2CCCC=C21	ssDAF-12 act 1.6 (no result: DAX1 inh-1)
CCCCN1CCS(=O)(=O)N(Cc2cn(Cc3cccc(Cl)c3)nn2)C(C(=O)OC)C1 (centres undefined)	none (no result: DAX1 inh-1)
CC(C)(CC(=O)O)CC(=O)Nc1ccc2c(c1)ncn2CCc1ccccc1	DAX1 inh-1 4.5
CCCCn1cnc2c(oc3ccccc32)c1=O	hgDAF-12 ag 12
O=Nc1c(-c2ccccc2)cc2ccccn12	DAX1 inh-1 6.6
Cc1ccc2cn[nH]c2c1[N+](=O)[O-]	DAX1 inh-1 4.9, hcDAF12 agonist 5.6
CCOC(=O)N[C@H](C(=O)N1CCC[C@H]1C(=O)NCCc1ccccc1Cl)c1ccccc1	none (no result: DAX1 inh-1)
CCOc1ccc2oc(C(=O)NC(C)(C)CC)c(C)c2c1	hgDAF-12 ag 12.7
O=C(Nc1ncccn1)c1cccc(Cl)c1	none (no result: DAX1 inh-1)
Cc1ccc(NC(=O)C2CC(=O)Nc3nncn32)cc1 (centres undefined)	ssDAF-12 act 8.3
CCOC(=O)c1ccccc1NC(=O)C1CCCO1 (centres undefined)	none
COCCCNC(=O)c1oc2ccc(S(=O)(=O)N3CCOCC3)cc2c1C	DAX1 inh-1 4.9
COC(=O)C[C@@H]1CC[C@@H]2[C@@H](COc3ccc(NC(C)=O)cc3C(=O)N2C)O1	none (no result: DAX1 inh-1)
Cc1nn(Cc2c(F)c(F)c(F)c(F)c2F)c(C)c1NC(=O)c1ccc(COc2cc(Cl)ccc2Cl)cc1	ssDAF-12 act 3.4
C[C@H]1CN(c2ccc(N3CCN(C(=O)OC(C)(C)C)C[C@@H]3C)cc2C#N)CCN1Cc1ccccc1	none (no result: DAX1 inh-1)
CC(C)CN(C)C(=O)CCc1nnc(Cc2cccc(C(F)(F)F)c2)o1	hgDAF-12 ag 11
COc1ccc(C)c2sc(N(CCN(C)C)C(=O)/C=C/c3cccs3)nc12	ssDAF-12 act 1.2, hcDAF12 agonist 6.1
Clc1nc2ccccc2cc1-c1nnn(-c2ccccc2)n1	hcDAF12 agonist 6.4
O=C(NCc1csc(-c2cccs2)n1)c1cccc(Cl)c1	DAX1 inh-1 4.4
CC(NC(=O)COC(=O)/C=C/c1ccc([N+](=O)[O-])cc1)c1ccccc1 (centres undefined)	none
O=C(Nc1ccc(F)cc1)OCCCN1C(=O)CCC12CCCCC2	none (no result: DAX1 inh-1)
CC1(C)CC(=O)C=C(Nc2ccccc2NC(=O)c2cc(F)cc(F)c2)C1	none (no result: DAX1 inh-1)
COC(=O)Cc1[nH]c(=O)[nH]c1C(=O)OC	DAX1 inh-1 4.6
Cc1ccc(NC(=O)c2cc(-n3cnnc3)ccc2Cl)cc1	none
Cc1cccc(NC(=O)CN2C(=O)CCSc3ccccc32)c1C	none (no result: DAX1 inh-1)
CCOC(=O)Cn1c(=O)cc(C)c2ccccc21	DAX1 inh-1 4.5
O=C(NCCc1c[nH]c2ccccc12)OCc1cn(Cc2cc(F)cc(F)c2)nn1	none (no result: DAX1 inh-1)
COc1ccc(-c2cc(C(=O)Nc3ccc4c(c3)OCO4)no2)cc1	none
COc1ccc(S[C@]2(C(=O)N3CCN(c4ncccn4)CC3)CC(=O)N(c3ccc(OC)cc3)[C@@H]2c2ccc(OC)cc2)cc1	none (no result: DAX1 inh-1)
Nn1c(SCc2cccc3ccccc23)nnc1-c1n[nH]c2c1CCC2	none (no result: DAX1 inh-1)
O=C(Nc1ccccc1)N1CCC(=S)Nc2ccccc21	none
COc1cccc(NC(=O)CN(C2=NC3CS(=O)(=O)CC3S2)c2cccc(C)c2)c1 (centres undefined)	ssDAF-12 act 1.2
O=C(CCc1nnc(Cc2cccc(C(F)(F)F)c2)o1)NC1CC1	none
COc1ccc(OC)c(N(CC(=O)N2CCCC2)S(C)(=O)=O)c1	DAX1 inh-1 4.5
CCOc1cccc(-c2nnc(SCC(=O)Nc3ccc4c(c3)OCO4)n2N)c1	none (no result: DAX1 inh-1)
COc1ccc(Cc2nc(=S)[nH][nH]2)cc1Br	DAX1 inh-1 4.5
CSc1nc(N)n2nccc2n1	hcDAF12 agonist 6.2 (no result: DAX1 inh-1)
COc1ccccc1C(=O)NC(C)C(c1cccs1)N1CCOCC1 (centres undefined)	ssDAF-12 act 1.7
CC1=NN(c2nc(-c3ccc(C)cc3)cs2)C(=O)C1N=Nc1ccc2ccccc2c1 (centres undefined)	hcDAF12 agonist 5.7
